The values below come from PubChem BioAssay.

Test [1] concerns the target Albumin (Bos taurus) (UniProt P02769). The experiment in a line: bovine serum albumin binders on microarray, profiling panel, artefact control for SMM control protein annotation, biochemical, small-molecule microarray, Alexa647 label, 635/667 nm fluorescence (AID 1118).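 Note: score merges 667 nm emission intensity and signal-to-noise per printed compound spot.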 The settings on record: BSA-A647 binding, fluorescence 635 nm, higher = more signal.
Test [2] in a line: small-molecule microarray binders of probe aXIP, primary screen, biochemical, NeuroSMM set, 635/667 nm fluorescence (AID 1119).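 Note: probe is the protein aXip251-270 applied at 1 µg/mL to compound-printed slides; binding of probe to printed compounds measured as 667 nm fluorescence plus signal to noise.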 As to conditions: higher = more signal, called active from +8 up or from −8 down.
A short description of test [3]: small-molecule binders of probe aNOTCH3, primary screen, biochemical, small-molecule microarray, 635/667 nm fluorescence (AID 1120).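 Note: probe is a biotin-tagged antibody raised against NOTCH3 rather than NOTCH3 protein; score merges spot fluorescence near 667 nm with spot signal to noise.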 As to conditions: higher = more signal.
Test [4] in a line: small-molecule binders of probe aNOTCH2, primary screen, biochemical, small-molecule microarray, 635/667 nm fluorescence (AID 1121).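 Note: score merges feature fluorescence read at 667 nm with its signal to noise.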 The settings on record: higher = more signal.
In test [5] the target is Carbonic anhydrase 2 (Homo sapiens) (UniProt P00918). Put plainly: CAII small-molecule binders, profiling panel, biochemical, small-molecule microarray, Alexa647-labelled CAII (AID 1122). The settings on record: CAII-A647 binding fluorescence, higher = more signal.
Test [6] is described as follows: COS7 lysate on small-molecule microarray, probe aHis, 635 nm (AID 1123).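 Note: z-score combines 667nm fluorescence intensity with signal-to-noise per printed compound spot.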 As to conditions: COS7 cell lysate, fluorescence, higher = more signal.
A short description of test [7]: compound binding in COS7 lysate, probe aLAP1, primary screen, cell lysate, small-molecule microarray (AID 1124).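 Note: lysate comes from COS7 cells expressing LAP1 and is applied at 0.3 µg/mL; score merges spot fluorescence near 667 nm with signal-to-noise over triplicate slides.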 The settings on record: probe aLAP1, fluorescence, higher = more signal.
For test [8], the system named is Sam68 (KHDRBS1). The experiment in a line: Sam68 small-molecule binders, primary screen, biochemical, small-molecule microarray, 635 nm fluorescence (AID 1125).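 Note: score merges 667 nm channel intensity with signal to noise over triplicate slides.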 The settings on record: small-molecule microarray binding, higher = more signal.
Test [9] concerns Chordin-like protein 2 (CHRDL2). Put plainly: CHRDL2 small-molecule binders, primary screen, biochemical, small-molecule microarray, 635 nm fluorescence (AID 1126).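 Note: printed compound slides probed with Chrdl2 protein at 4 µg/mL for 1 h at 4 C; score merges 667 nm emission intensity with signal to noise over three replicate slides.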 The settings on record: small-molecule microarray binding, fluorescence 635 nm; higher = more signal.
Test [10] has as its target Concanavalin-A (Canavalia ensiformis) (UniProt P02866). Put plainly: ConA small-molecule binders, primary screen, artefact control for SMM control protein annotation, biochemical, small-molecule microarray, Alexa647 label, 635 nm (AID 1127).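 Note: z combines 667 nm emission intensity with signal-to-noise across three replicate slides.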 The settings on record: ConA-A647 binding fluorescence, higher = more signal.
The nature of test [11]: anti-His antibody binders, primary screen, artefact control for SMM control protein annotation, biochemical, small-molecule microarray, 635 nm fluorescence (AID 1128).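 Note: score merges feature fluorescence with signal-to-noise for each printed compound spot.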 The settings on record: anti-His Alexa647 antibody binding, higher = more signal.
Test [12] relates to Human papillomavirus type 1a E7 protein (residues 1-88). The experiment in a line: HPV1a E7 small-molecule binders, primary screen, biochemical, small-molecule microarray, residues 1-88, 635 nm (AID 1129). As to conditions: small-molecule microarray binding, fluorescence 635 nm; higher = more signal.
The target in test [13] is Focal adhesion kinase 1 (Homo sapiens) (UniProt Q05397). Put plainly: small-molecule microarray binders of FAK, primary screen, biochemical, 635/667 nm fluorescence, BSA, DTT (AID 1130).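 Note: composite of spot emission at 667 nm and signal to noise over triplicate slides.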 The settings on record: PTK2 binding, 635 nm fluorescence, higher = more signal.
Focal adhesion kinase 1 (Homo sapiens), sequence (Q05397 whole entry, looked up): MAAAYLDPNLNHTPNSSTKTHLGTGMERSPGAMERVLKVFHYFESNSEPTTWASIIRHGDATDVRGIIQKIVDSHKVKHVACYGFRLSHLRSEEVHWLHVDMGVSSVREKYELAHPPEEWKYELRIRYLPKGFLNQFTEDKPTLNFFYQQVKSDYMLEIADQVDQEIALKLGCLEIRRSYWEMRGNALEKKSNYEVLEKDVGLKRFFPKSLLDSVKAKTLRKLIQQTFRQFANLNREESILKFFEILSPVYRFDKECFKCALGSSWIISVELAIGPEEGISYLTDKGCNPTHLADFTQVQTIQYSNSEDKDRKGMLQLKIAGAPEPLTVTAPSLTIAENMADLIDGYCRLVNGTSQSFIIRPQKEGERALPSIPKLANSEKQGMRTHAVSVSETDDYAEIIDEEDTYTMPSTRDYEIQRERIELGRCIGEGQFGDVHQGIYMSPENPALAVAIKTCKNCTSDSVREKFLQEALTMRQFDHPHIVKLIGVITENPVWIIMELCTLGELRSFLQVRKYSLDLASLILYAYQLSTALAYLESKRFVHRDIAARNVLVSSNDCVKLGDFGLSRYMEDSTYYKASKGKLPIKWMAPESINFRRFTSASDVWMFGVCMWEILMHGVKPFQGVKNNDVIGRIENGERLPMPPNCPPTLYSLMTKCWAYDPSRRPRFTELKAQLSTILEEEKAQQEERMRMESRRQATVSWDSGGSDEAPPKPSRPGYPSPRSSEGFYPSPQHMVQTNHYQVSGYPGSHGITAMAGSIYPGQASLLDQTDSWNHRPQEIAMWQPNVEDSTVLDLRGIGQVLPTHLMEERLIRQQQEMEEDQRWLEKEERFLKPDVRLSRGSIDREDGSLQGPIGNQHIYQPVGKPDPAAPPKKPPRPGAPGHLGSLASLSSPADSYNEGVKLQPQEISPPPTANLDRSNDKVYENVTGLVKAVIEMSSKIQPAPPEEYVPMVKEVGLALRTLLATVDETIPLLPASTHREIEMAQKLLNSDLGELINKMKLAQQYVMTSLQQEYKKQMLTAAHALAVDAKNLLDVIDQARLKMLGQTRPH
Test [14] relates to Fibrinogen (Alexa647-labelled). The experiment in a line: fibrinogen binders on compound microarrays, profiling panel, artefact control for SMM control-protein annotation, biochemical, small-molecule microarray, 635/667 nm fluorescence (AID 1131).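 Note: z-score merges 667 nm fluorescence with per-spot signal-to-noise over triplicate slides.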 The settings on record: fibrinogen-A647 binding fluorescence, higher = more signal.
The target of test [15] is Follistatin (Homo sapiens) (UniProt P19883). The experiment in a line: follistatin binders on small-molecule microarrays, primary screen, biochemical, small-molecule microarray, 635/667 nm fluorescence (AID 1132). The settings on record: FST binding, 635 nm fluorescence, higher = more signal.
Follistatin (Homo sapiens), sequence (P19883 whole entry, looked up): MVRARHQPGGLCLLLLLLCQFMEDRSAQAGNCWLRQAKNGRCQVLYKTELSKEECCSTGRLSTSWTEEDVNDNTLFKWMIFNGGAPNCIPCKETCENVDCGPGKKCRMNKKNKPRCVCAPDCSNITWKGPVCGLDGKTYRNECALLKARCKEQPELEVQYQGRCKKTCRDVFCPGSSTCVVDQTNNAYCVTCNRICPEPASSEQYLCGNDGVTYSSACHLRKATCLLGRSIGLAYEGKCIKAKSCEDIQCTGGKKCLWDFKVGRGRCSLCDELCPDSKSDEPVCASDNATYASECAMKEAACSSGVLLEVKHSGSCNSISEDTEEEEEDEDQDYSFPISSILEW
Test [16] deals with Fibroblast growth factor 2 (Homo sapiens) (UniProt P09038). The experiment in a line: FGF2 binders on small-molecule microarrays, primary screen, biochemical, small-molecule microarray, 635/667 nm fluorescence (AID 1133). As to conditions: small-molecule microarray binding, FGF2, fluorescence 635/667; higher = more signal.
Fibroblast growth factor 2 (Homo sapiens), sequence (P09038 whole entry, looked up): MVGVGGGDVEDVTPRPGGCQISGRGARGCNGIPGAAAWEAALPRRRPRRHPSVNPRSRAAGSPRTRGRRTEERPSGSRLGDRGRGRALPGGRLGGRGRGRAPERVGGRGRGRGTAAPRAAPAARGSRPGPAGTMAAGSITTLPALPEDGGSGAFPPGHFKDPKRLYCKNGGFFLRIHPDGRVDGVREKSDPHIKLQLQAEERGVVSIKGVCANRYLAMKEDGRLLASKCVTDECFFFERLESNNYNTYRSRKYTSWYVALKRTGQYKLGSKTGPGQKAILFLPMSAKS
Test [17] can be described thus: mitochondrial membrane potential change in A549 cells, profiling panel, cell-based, JC-1 fluorescence, basal, 24 h, 100 nL (AID 1138).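 Note: A549 lung adenocarcinoma cells under basal conditions with no added stimulus; test concentration not given here.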 The settings on record: higher = more signal.
In test [18] the test system is Lefty1. Put plainly: Lefty1 binders on small-molecule microarrays, primary screen, biochemical, small-molecule microarray, 635/667 nm fluorescence (AID 1139). The settings on record: small-molecule microarray binding, fluorescence 635/667; higher = more signal.
Test [19] deals with wheat germ agglutinin (Triticum aestivum), Alexa647-labelled. Put plainly: wheat germ agglutinin binders on compound microarrays, profiling panel, artefact control for SMM control-protein annotation, biochemical, small-molecule microarray, 635/667 nm fluorescence (AID 1140).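 Note: score merges 667 nm feature emission with signal to noise over triplicate slides.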 The settings on record: WGA-A647 binding, 635 nm fluorescence, higher = more signal.
Test [20] concerns the target Luciferin 4-monooxygenase (Photinus pyralis) (UniProt P08659). The experiment in a line: firefly luciferase enzyme inhibitors, primary screen, biochemical, luminescence, purified enzyme, 2006 set (AID 1141).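 Note: cell-free assay with purified firefly luciferase at 100 ng per well in PBS; test concentration not given here.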 As to conditions: SteadyGlo luminescence, 30 min, higher = more signal, called active from +8 up or from −8 down.

The source made the active and inactive calls.

Luciferin 4-monooxygenase (Photinus pyralis), sequence (P08659 whole entry, looked up): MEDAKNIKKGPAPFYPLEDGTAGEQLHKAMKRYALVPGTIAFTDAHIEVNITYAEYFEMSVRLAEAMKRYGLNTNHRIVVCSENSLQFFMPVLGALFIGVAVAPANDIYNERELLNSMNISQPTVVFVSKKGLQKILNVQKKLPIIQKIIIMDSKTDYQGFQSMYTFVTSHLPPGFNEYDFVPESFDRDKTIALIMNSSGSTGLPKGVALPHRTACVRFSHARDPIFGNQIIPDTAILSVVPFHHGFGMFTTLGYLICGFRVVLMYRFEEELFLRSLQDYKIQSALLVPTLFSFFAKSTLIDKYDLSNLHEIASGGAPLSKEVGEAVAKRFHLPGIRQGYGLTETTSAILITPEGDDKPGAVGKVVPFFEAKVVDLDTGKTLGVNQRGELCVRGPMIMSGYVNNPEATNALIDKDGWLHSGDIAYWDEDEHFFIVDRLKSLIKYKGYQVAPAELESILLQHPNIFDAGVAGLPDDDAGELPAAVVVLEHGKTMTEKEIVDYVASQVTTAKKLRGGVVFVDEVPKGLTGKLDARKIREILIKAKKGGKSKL
Albumin (Bos taurus), sequence (P02769 whole entry, looked up): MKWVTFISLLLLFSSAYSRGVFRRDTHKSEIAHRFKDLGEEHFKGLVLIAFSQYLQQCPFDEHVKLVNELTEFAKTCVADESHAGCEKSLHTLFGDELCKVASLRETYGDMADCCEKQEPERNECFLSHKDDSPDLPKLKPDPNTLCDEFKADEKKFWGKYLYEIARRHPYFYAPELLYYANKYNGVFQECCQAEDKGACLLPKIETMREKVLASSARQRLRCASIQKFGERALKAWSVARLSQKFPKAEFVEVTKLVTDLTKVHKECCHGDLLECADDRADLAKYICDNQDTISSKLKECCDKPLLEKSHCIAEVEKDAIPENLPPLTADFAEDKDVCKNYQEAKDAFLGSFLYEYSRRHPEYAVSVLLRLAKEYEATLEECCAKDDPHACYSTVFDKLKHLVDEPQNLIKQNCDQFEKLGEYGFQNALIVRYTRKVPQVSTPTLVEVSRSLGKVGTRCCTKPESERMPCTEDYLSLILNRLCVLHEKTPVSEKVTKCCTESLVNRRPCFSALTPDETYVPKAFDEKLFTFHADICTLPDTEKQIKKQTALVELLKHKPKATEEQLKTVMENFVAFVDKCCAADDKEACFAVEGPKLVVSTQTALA
Concanavalin-A (Canavalia ensiformis), sequence (P02866 whole entry, looked up): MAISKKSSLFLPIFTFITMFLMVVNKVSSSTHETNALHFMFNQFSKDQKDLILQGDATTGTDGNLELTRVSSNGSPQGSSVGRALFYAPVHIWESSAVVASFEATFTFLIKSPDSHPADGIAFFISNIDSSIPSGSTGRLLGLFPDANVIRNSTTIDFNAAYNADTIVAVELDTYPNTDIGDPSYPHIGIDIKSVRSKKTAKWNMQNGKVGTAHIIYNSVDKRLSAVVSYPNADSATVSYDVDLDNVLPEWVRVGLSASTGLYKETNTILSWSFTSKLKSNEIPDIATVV

For the compound `CC1=C2[C@@H](CCc3ccccc3)OB(O)C[C@@H]2[C@@H]2C(=O)N(C)C(=O)[C@@H]2C1`, the composite z-score in test [1] was 0.541; in test [3], 0.248; in test [4] it was -0.138; in [5] it was 0.422; in test [6], 0.0513; in test [7], 0.76. The composite z-score in test [8] was 0.453; in test [9], 0.723; in [10], 0.245; in [11], -0.463; in test [12], 0.591; in test [13], 0.0327. The composite z-score worked out at 0.762 in [14]; 0.587 in [15]; 0.509 in test [16]; 0.617 in [18]; 0.344 in [19]. Also, the composite Z-score in test [2] is 0.706 (inactive). The z-score in [17] is -0.0475; in [20], 0.143 (inactive).
Regarding `NC(=O)NCC#Cc1ccc2c(c1)[C@]1(C(=O)N2)[C@H](C(=O)N2CCN(c3ncccn3)CC2)[C@H]2C(=O)O[C@H](c3ccccc3)[C@H](c3ccccc3)N2[C@@H]1c1ccc(O)cc1`, the composite z-score was 0.151 in test [1]; 0.856 in test [3]; -0.0149 in test [4]; 0.304 in test [5]; 0.817 in [6]; 0.102 in [7]. The composite z-score in [8] worked out at 1.2; in test [9] it was 0.864; in test [10], 0.721; in test [11], 1.43; in [12] it was 1.14; in test [13] it was 0.244. Besides, the composite z-score is 0.768 in test [14]; 1.37 in [15]; 1.3 in [16]; 0.36 in test [18]; 0.542 in [19]. The composite Z-score in test [2] was 0.953 (inactive). In addition, the z-score in [17] was -0.982; in test [20], -0.598 (inactive).
On to `COc1ccc(CCNC(=O)[C@@]2(Sc3ccc(C)cc3)CC(=O)N(Cc3ccccc3C(F)(F)F)[C@@H]2c2ccc(CO)cc2I)cc1`, for which the composite z-score is 0.589 in test [1]; -0.357 in [3]; 0.102 in test [4]; 0.759 in test [5]; 2.09 in [6]; -0.0867 in [7]. The composite z-score was -0.3 in [8]; -0.865 in [9]; -0.71 in [10]; 2.42 in test [11]; 0.0953 in test [12]; -0.326 in test [13]. The composite z-score in test [14] is 0.685; in test [15] it was -0.706; in test [16], -0.512; in test [18], -1.63; in test [19], 0.827. Besides, the composite Z-score in test [2] is -0.0511 (inactive). Further, the figures for the z-score in test [17] and in test [20] were 1.56 and -0.555 (inactive), respectively.
On to `CC(CO)N1C(=O)[C@@H]2[C@H]3C(=O)OCC=C[C@H]3OC23C=CCN(Cn2nnc4ccccc42)C(=O)[C@@H]13` (stereo not given in full), for which the composite z-score in test [1] was -0.779; in test [3], -0.256; in test [4], -0.13; in [5] it was 0.419; in test [6], 0.523; in test [7] it was -0.199. In addition, the composite z-score in test [8] was -0.766; in test [9], -0.851; in test [10] it was -0.967; in [11], -1.02; in [12] it was -1.43; in test [13], -0.432. Besides, the composite z-score in test [14] was -0.8; in [15] it was -0.72; in [16], -0.358; in test [18] it was -0.406; in [19], -0.596. Also, the composite Z-score in [2] is 0.6 (inactive). Also, the z-score is -0.528 in test [17] and 0.27 (inactive) in test [20].
For the compound `C=CC[C@H](OC(=O)Nc1ccc(SC)cc1)c1ccc(O)c2ccccc12`, the composite z-score is 0.923 in test [1]; 0.152 in test [3]; -0.107 in test [4]; 0.634 in test [5]; 1.72 in test [6]; 0.368 in test [7]. Also, the composite z-score in test [8] came out at 1.29; in [9] it was 0.975; in test [10] it was 1.16; in test [11], 0.942; in [12], 1.23; in test [13], 0.492. The composite z-score in test [14] is 0.938; in [15], 1.36; in [16], 1.23; in [18] it was 1.08; in [19] it was 0.937. The composite Z-score in test [2] was -0.285 (inactive). Moreover, the z-score is -1.72 in [17] and -4.58 (inactive) in [20].
